# A selection: hits, their analogues and other compounds. The true share with any hit is near 1.7%.
# HEK293 tox – cytotoxicity counter-screen for GLP-1 receptor inverse agonists; HEK293 cAMP-luciferase reporter cells, luminescence, 24 h; Potency, µM (top dose mostly 38.3 µM), for the others: at the top dose activity change, negative = inhibition, hits mostly inhibitors; hit rate 0.13% among 410,000; AID 624418;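 further: loss of luciferase light is scored as toxicity; on the % scale 0 is the no-effect control and ±100 the full control effect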
#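 MLSMR compounds, 24 hr on cells at 37 deg C/5% CO2; luminescence after luciferase reagent (12 min RT). Inhibition counted as the undesired cytotoxic outcome.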
# GLP-1R inv ag – GLP-1 receptor (human) inverse agonism. P43220. HEK293 GLP-1R CRE-luciferase, luminescence, 24 h; GLP-1R form is constitutively active. Potency, µM (top dose mostly 38.3 µM), without a hit: at the top dose activity change, negative = inhibition, actives largely listed as inhibitors. hit rate 1.6% among 410,000; further: on the % scale 0 is the no-effect control and ±100 the full control effect; nearly all actives have a fitted effect of over 55% in size
#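 Constitutively active GLP-1R drives a cAMP-responsive luciferase in stably transfected HEK293 cells; test compounds are added after overnight (12 h) attachment and left 24 hr, and signal loss in luminescence marks inhibition.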
# GLP-1R agonist – agonists of human GLP-1 receptor | HEK293 GLP-1R CRE-luciferase, luminescence, 4-6 h; cells express a hypersensitive GLP-1R form | Potency, µM (doses to about 45.6 µM), without a hit: at the highest dose activation, usual class: activators | hit rate 0.007% among 380,000 | AID 624172; further: % of control where 0% means no effect
# PTHR1 agonist – activates the human parathyroid hormone receptor PTHR1 | AID 743266 | HEK293 GP2 PTHR1 cells, GloSensor cAMP luminescence, 1 h | hit rate 0.075% among 410,000 | Potency, µM (highest dose often 115 µM), without a hit: top-dose activation, usual class: activators | Q03431; further: nearly all actives have a fitted effect of over 55% in size
# Target sequence (Q03431 whole entry, looked up): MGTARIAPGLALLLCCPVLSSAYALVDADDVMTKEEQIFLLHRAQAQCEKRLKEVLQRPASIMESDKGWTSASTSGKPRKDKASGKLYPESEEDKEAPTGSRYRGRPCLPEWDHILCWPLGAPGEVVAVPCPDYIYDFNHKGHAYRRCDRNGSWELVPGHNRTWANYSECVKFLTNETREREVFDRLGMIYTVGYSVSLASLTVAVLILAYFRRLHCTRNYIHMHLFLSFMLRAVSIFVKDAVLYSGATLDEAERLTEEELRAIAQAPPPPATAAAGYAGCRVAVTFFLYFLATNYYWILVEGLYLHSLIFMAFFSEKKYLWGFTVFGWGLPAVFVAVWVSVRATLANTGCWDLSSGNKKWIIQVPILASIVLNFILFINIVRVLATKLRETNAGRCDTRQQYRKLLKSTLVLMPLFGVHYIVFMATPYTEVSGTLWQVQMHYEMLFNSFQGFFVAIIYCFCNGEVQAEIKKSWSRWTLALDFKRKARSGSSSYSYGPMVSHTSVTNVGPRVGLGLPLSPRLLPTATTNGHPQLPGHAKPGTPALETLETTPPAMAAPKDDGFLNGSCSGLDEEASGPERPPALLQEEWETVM
#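 HEK-293-derived GP2 cells expressing PTHR1 and a GloSensor cAMP reporter, 3,000/well, plated overnight, given luciferin plus IBMX (each 0.5 mM as added) for 1 h at 37 °C, then compound for 1 h at 37 °C. Luminescence was read after 15 min at room temperature.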
# Starred values were filed as active, the others as inactive; i = inactive; ? = inconclusive; . = not tested or not shown; [ ] = remark or other dose. The call rests on the fitted dose curve; in most records, active means well fitted curve in the direction sought with a large enough effect; inconclusive means small, poorly fitted or top-dose-only effect, or another doubt; inactive means no such curve, though single readings can be large; an effect the other way counts as inactive or inconclusive. Potency means the concentration at half of the fitted maximal effect.
SMILES,HEK293 tox,GLP-1R inv ag,GLP-1R agonist,PTHR1 agonist
N#CNC(=Nc1ccccc1)SCc1ccc(C(=O)O)cc1,-3%,21%,0%,i
CN1/C(=C\C=C(/C#N)C(=O)Nc2ccc(Cl)cc2)C(C)(C)c2ccccc21,28%,20%,3%,i
Cc1c(Cl)ccc2sc(N3CCN(C(=O)c4ccco4)CC3)nc12,3%,2%,.,-18%
CC(C)CCC1(CCNC(C)c2cccs2)CCOC(C)(C)C1 (centres undefined),0%,7.1µM*,6%,i
CCCOc1ccc(-c2nc(N3CCN(C)CC3)c3ccccc3n2)cc1,-8%,?,34%,-3%
CN1CCN(C(CNS(=O)(=O)c2ccc(Br)cc2)c2ccc3c(c2)OCO3)CC1 (centres undefined),16%,10µM*,9%,6%
CCc1ccc(NC(=O)c2ccc3c(c2)c(C)c(C)n3Cc2ccccc2)cc1,-18%,?,.,i
Cc1c(C(=O)N2CCC(Cc3ccccc3)CC2)cccc1[N+](=O)[O-],1%[7.66 µM],-14%[7.66 µM],4%,-34%
CCCn1c(NC(=O)c2ccccc2)nc2ccccc21,?,11µM*,6%,-28%
OCCC1CN(Cc2nc(-c3ccccc3)cs2)CCN1CCc1ccccc1 (centres undefined),-29%,10µM*,9%,-10%
CC(C)(S)C(=O)NC(CS)C(=O)O (centres undefined),.,.,0%,.
COc1ccc(CN2C(=O)C(CC(=O)NCCCCc3ccccc3)CC(C(=O)N(C(C)C)C(C)C)=C2C)cc1 (centres undefined),-18%,11µM*,-3%,-13%
COc1ccc(-c2cc3nc(-c4ccccc4)cc(N4CCCC(O)C4)n3n2)cc1 (centres undefined),3%,?,3%,i
O=C1NC[C@H](c2ccccc2)OC(=O)[C@H](Cc2ccc(F)cc2)C/C=C\C[C@H]1CC(=O)N(CCO)Cc1ccccc1,-29%,5.6µM*,-6%,i
Cc1nnc(NC(=O)c2ccc3ccccc3c2)o1,-18%,11µM*,2%,-24%[57.5 µM]
CCCCCCN1C[C@H](n2cc(COC(=O)c3ccccc3)nn2)[C@@H](O)C[C@@H]1c1ccccc1,5%,?,-3%,-13%
O=C1CC(N(CCc2ccccc2)C(=S)Nc2ccccc2)C(=O)N1c1ccc(Br)cc1 (centres undefined),?,?,-6%,-55%
COc1ccc(NC(=O)[C@H](Cc2c[nH]c3ccccc23)NC(=O)[C@@H]2Cc3ccccc3CN2)cc1,-10%,5.6µM*,0%,-14%
COc1cc(CNCCO)cc(Br)c1OCc1ccccc1Cl,?,6.3µM*,-1%,i
COc1ccccc1CNc1nc(Nc2ccccc2-n2cccn2)c2sccc2n1,-10%,3.2µM*,33%,-12%
CCc1ccc(-c2cc(C)no2)cc1S(=O)(=O)N1CCN(c2ccccc2OC)CC1,-2%,4.5µM*,-1%,i
CN(C)CC(C(=O)c1ccccc1)c1ccccc1 (centres undefined),8.9µM*,13%,-42%,-28%
Cc1cc(C)cc(C(=O)Nc2ccc(-c3nc4ncccc4o3)cc2)c1,-3%,0%,.,i
COc1ccccc1NS(=O)(=O)c1ccc(C)c(NC(=O)NC2CCCCC2)c1,-8%,11µM*,5%,-41%
Cc1ccc(-n2nnnc2SCC(=O)Nc2ccc(N3CCN(C)CC3)cc2)c(C)c1,-16%,3.5µM*,12%,-23%
SMILES,HEK293 tox,GLP-1R inv ag,GLP-1R agonist,PTHR1 agonist
CCCCC(c1nnnn1CC1CCCO1)N1CCN(c2nc3ccccc3s2)CC1 (centres undefined),-2%,10µM*,6%,-9%
COc1ccc(CCNC(=O)c2cc(S(=O)(=O)N3CCCCC3)ccc2Cl)cc1,20%,8.9µM*,7%,-23%
Cc1cccc(OCC(=O)N(Cc2cccc(Cl)c2)Cc2ccco2)c1C,2%,?,.,-38%
CN1CCN(c2ncnc3scc(-c4ccccc4Cl)c23)CC1,0%,1.4µM*,-4%,i
COc1cccc(CNC(=O)CN2N=C(c3ccc(C)cc3)CCC2=O)c1,4%,0%,.,-20%
CCN(CC)C(C(=O)Nc1ccc(C(C)C)cc1)c1ccc2c(c1)OCO2 (centres undefined),?,7.1µM*,0%,-5%
O=C(Nc1ccc2c(c1)OCCO2)c1ccc(Cl)c(Cl)c1,-6%,-7%,0%,-13%
Cc1ccc(Nc2nc3nonc3nc2Nc2cccc(C(F)(F)F)c2)cc1Cl,?,?,.,-31%
Fc1ccc(COc2ccc(Br)cc2CNCc2ccncc2)cc1,2%,?,5%,-10%[57.5 µM]
CC(=O)Nc1ccc(NC(=O)CCc2nc3cccnc3n2Cc2cccs2)cc1,0%,7%,.,2%
C=CCNC(=S)NN=C1CCCCCCC1,?,3.5µM*,14%,-4%
O=C(CSc1nnnn1C1CCCCC1)Nc1cccc(NC(=O)c2ccco2)c1,-11%,7.1µM*,0%,i
O=C(Nc1nc2c(s1)CCCC2)c1ccc(S(=O)(=O)N2CCCc3ccccc32)cc1,20%,4µM*,-12%,-31%
COC(=O)c1scc(-c2ccc(C)cc2)c1S(=O)(=O)Nc1cc(Cl)ccc1C,-4%,?,.,0%
COc1ccc(Cn2c(CO)cnc2SCc2cccc(C)c2)cc1,-6%,-34%,13%,i
O=C(NCCCN1CCCC1)c1ccc2c(c1)N(Cc1ccccc1F)C(=O)c1ccccc1S2=O (centres undefined),-1%,8.9µM*,0%,-27%
CCOC(=O)N1CCN(C(=O)c2oc3ccc(S(=O)(=O)N4CCCCC4)cc3c2C)CC1,-20%,7%,6%,-5%[57.5 µM]
Cc1cc(NC(=O)CN(C)S(=O)(=O)c2ccc3c(c2)CCC(=O)N3)ccc1Br,0%,8%,.,-61%
CN=C(Nc1cc(Cl)ccc1Cl)SC1CC(=O)N(c2ccc(C(=O)OC)cc2)C1=O (centres undefined),-22%,4µM*,-4%,-16%[57.5 µM]
Cc1nn2c(NCC(C)C)c3c(nc2c1-c1ccccc1)CCC3,1%,0%,4%,i
COc1ccccc1CNC(=O)Cn1c(-c2cccs2)cc2cc(F)ccc21,-5%,14%,.,50µM*
CCC1=Nc2cc(C(=O)NCc3cccnc3)ccc2Sc2ccc(C)cc21,?,1.8µM*,17%,?
CCOc1ccc(-c2csc(-c3c(N)c(C(=O)c4ccc5c(c4)OCO5)n4ccccc34)n2)cc1,17%,12%,.,12%
Cc1cc(-c2csc3ncnc(N4CCN(C)CC4)c23)cc(C)c1C,1%,?,14%,-1%

# Assay outcomes as filed in PubChem BioAssay.
